According to PubChem BioAssay AID1619 (SRMLSC, 2009):
The whole screen tested about 220,000 compounds, of which about 830 (0.38%) were called active.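 The calls were made as follows: active = compound inhibiting the enzyme by more than half at any dose during confirmatory dose-response retesting; inconclusive = strong single-dose inhibitors picked by rank but not retested; inactive = the rest.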 These entries were drawn from the full list. Potency and affinity values are given separately. Residues, ends and D or L forms follow the SMILES beside them. *: point of attachment. Boc = CC(C)(C)OC(=O)*

target: Leucine aminopeptidase (Plasmodium falciparum (isolate 3D7)) (UniProt Q8IL11); assay: P. falciparum M17LAP inhibitors, primary screen, biochemical, fluorogenic H-Leu-NHMec substrate, 1536-well (AID 1619); conditions: recombinant M17LAP, H-Leu-NHMec fluorogenic kinetic assay; at 30 µM; active compounds read high;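 also: plate controls were full reaction with DMSO carrier for no effect and no enzyme background for full effect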
Sequence (Q8IL11 whole entry, looked up): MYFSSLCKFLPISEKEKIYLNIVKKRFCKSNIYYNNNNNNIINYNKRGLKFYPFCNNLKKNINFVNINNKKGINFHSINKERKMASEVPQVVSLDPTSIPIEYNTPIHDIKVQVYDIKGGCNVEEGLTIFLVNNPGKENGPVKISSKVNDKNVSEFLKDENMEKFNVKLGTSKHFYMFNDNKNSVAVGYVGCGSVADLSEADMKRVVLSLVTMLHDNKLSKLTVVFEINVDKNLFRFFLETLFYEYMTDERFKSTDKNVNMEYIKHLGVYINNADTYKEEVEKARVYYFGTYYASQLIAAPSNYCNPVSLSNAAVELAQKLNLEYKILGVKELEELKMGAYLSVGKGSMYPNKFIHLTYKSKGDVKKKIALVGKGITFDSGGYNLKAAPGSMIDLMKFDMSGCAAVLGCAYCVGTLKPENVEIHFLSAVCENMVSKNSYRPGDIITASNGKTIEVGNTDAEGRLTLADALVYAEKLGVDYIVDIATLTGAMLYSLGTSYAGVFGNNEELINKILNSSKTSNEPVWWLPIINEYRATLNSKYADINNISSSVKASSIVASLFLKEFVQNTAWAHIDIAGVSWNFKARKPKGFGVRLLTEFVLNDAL

| Compound | inhibition |
| --- | --- |
| CCOC(=O)N1CCN(c2cc(C)c(C(C)=O)cc2F)CC1 | 14.4% (inactive) |
| O=C(CN1C(=O)C2C3c4ccccc4C(c4ccccc43)C2C1=O)N1CCOCC1 (stereo not given) | 4.26% (inactive) |
| O=C(CN1C(=O)C2C3CC(C(Br)C3Br)C2C1=O)N1CCN(Cc2ccccc2)CC1 (stereo not given) | -4.45% (inactive) |
| CCCCOCCCNC(=O)CC(C)c1ccccc1 (stereo not given) | 1.77% (inactive) |
| CCCCn1c(=S)[nH]c2c(oc3ccc(Cl)cc32)c1=O | 21.5% (inactive) |
| CCOC(=O)N1CCN(C(=O)c2ccc3c(=O)n(Cc4ccc(Cl)cc4)c(=S)[nH]c3c2)CC1 | -6.9% (inactive) |
| O=C(COC(=O)/C=C/c1ccc(Cl)cc1Cl)NCCC1=CCCCC1 | 3.27% (inactive) |
| O=c1cc(CSc2nnc(Nc3ccccc3)s2)nc2sccn12 | 24.3% (inactive) |
| Cc1ccccc1Nc1nnc(SCc2cc(=O)n3ccsc3n2)s1 | 28.1% (inactive) |
| C/C(=C\C(=O)O)C12CC3CC(CC(C3)C1)C2 | 11.6% (inactive) |
| COc1ccc(NC(=O)/C=C/c2c(Cl)nc3ccccn23)cc1 | -6.42% (inactive) |
| CCc1ccccc1NC(=O)N[C@H](C(=O)O)C(C)CC (stereo not given in full) | 23.6% (inactive) |
| CCC(C)[C@H](NC(=O)Nc1ccc(S(N)(=O)=O)cc1)C(=O)O (stereo not given in full) | 4.8% (inactive) |
| CC(C)C[C@H](NC(=O)Nc1ccc(Oc2ccccc2)cc1)C(=O)O | 38.9% (inactive) |
| COC(=O)[C@H](C)NC(=O)Nc1ccc(Oc2ccccc2)cc1 | -1.77% (inactive) |
| CCc1c(C)sc2nc3c(C(=O)N4CCOCC4)cc(C(=O)c4ccccc4O)cn3c(=O)c12 | 5.44% (inactive) |
| Cc1noc(C)c1C1(O)CCCCCCCCCCC1 | 0.02% (inactive) |
| CSc1nc2ccccc2s1 | 13.1% (inactive) |
| CCC1CSC(Nc2ccc(C(=O)/C=C/c3ccc(Br)cc3)cc2)=N1 (stereo not given) | 15.6% (inactive) |
| CCSc1ncc(Cl)c(C(=O)Nc2ccccc2)n1 | -6.07% (inactive) |

| Compound | inhibition |
| --- | --- |
| CSc1ncc(Cl)c(C(=O)Nc2nnc(SC/C=C/c3ccccc3)s2)n1 | 29.5% (inactive) |
| C=CCSc1nnc(NC(=O)c2ccc(Cl)nc2)s1 | 9.37% (inactive) |
| CSc1ncc(Cl)c(C(=O)Nc2nnc(SC)s2)n1 | 13.3% (inactive) |
| O=C(CCn1cnc2ccccc21)N/N=C/c1ccccc1O | -4.46% (inactive) |
| CCOC(=O)CSc1nc(C(C)(C)C)nc2ccccc12 | -0.8% (inactive) |
| Cc1cc(C)c2c(=O)n(CC(=O)Nc3cccc(F)c3)sc2n1 | -3.07% (inactive) |
| CC1(C(=O)Nc2nnc(SCc3ccccc3)s2)Cc2ccccc2C(=O)O1 (stereo not given) | 45.4% (inactive) |
| CC1(C(=O)Nc2nnc(C(C)(C)C)s2)Cc2ccccc2C(=O)O1 (stereo not given) | 48.3% (inactive) |
| Cc1ccc(-c2noc(CNCCCN(C)C)n2)cc1 | 2.07% (inactive) |
| Cn1c(=O)c2c(SCC(=O)N3CCOCC3)nc(C3CCCCC3)nc2n(C)c1=O | -15.2% (inactive) |
| O=C(Cc1csc(NC(=O)c2ccccc2)n1)NO | 28.3% (inactive) |
| O=C(Cc1ccc(-c2ccccc2)cc1)NCc1ccccc1 | -2.44% (inactive) |
| CS(=O)(=O)N(CC(=O)N1CCOCC1)Cc1ccc(Cl)cc1 | -4.28% (inactive) |
| CN(C)CC(=O)c1ccc(-c2ccccc2)cc1 | 68.2% (inactive) |
| CCC(=O)c1ccc(-c2ccccc2)cc1 | -6.48% (inactive) |
| CC(C)(C)OC(=O)N1CCCC1C(=O)NC(Cc1ccccc1)C(=O)O (stereo not drawn) (Boc-Pro-Phe-OH; configuration not given here) | 9.76% (inactive) |
| CC(C)C(NC(=O)OC(C)(C)C)C(=O)N1CCCC1C(=O)NC(Cc1ccccc1)C(N)=O (stereo not drawn) (Boc-Val-Pro-Phe-NH2; configuration not given here) | 17.4% (inactive) |
| Cc1nn(-c2ccc(F)cc2)c(Cl)c1/C=C/C(=O)OCC(=O)Nc1ccc(F)cc1F | 0.75% (inactive) |
| O=C(c1ccccc1)c1ncc(C(F)(F)F)cc1Cl | -12.8% (inactive) |
| CCCCn1c(SCC(=O)c2ccc(O)c(O)c2)nc2ccsc2c1=O | 19.5% (inactive) |

| Compound | inhibition |
| --- | --- |
| O=C(O)CCCCCn1c(SCC(=O)N2CCCC2)nc2ccsc2c1=O | 14.5% (inactive) |
| CNc1nc(Oc2ccc(C(=O)OC)cc2)nc(SC)n1 | -13.4% (inactive) |
| Cn1cc(Cl)c(-c2n[nH]c(=S)n2-c2ccccc2)n1 | 8.04% (inactive) |
| CCOC(=O)c1c(NC(=O)CSc2nc3ccccc3c(=O)n2-c2ccccc2)sc(C(C)=O)c1C | -1.44% (inactive) |
| O=C(c1cnn(C(=O)COc2ccccc2F)c1)c1cc(F)ccc1O | 1.06% (inactive) |
| Cc1ccc(O)c(C(=O)c2cnn(C(=O)Cc3csc(C)n3)c2)c1 | -1.8% (inactive) |
| O=C(Cn1cnc2ccccc2c1=O)c1ccc(Cl)cc1 | 1.39% (inactive) |
| COc1ccc(N(C(=O)C(C)C)S(=O)(=O)c2ccc(Cl)cc2)cc1 | -1.25% (inactive) |
| CCOc1ccc(Nc2nc(Cc3nnc(SCC(N)=O)o3)cs2)cc1 | 27.7% (inactive) |
| CCn1c(CNc2nc(-c3ccccc3)cs2)nnc1SCC(=O)NCc1ccco1 | -5.1% (inactive) |
| CCn1c(COc2ccc(C)cc2)nnc1SCC(=O)NCc1ccco1 | 6.34% (inactive) |
| CCOc1ccc(Nc2nc(Cc3nnc(SCC(=O)c4ccc(C)cc4)o3)cs2)cc1 | 27.5% (inactive) |
| CC(=O)/C(=N\Nc1cccc(Cl)c1)Sc1nnc(-c2ccccc2)n1-c1ccccc1 | -10.1% (inactive) |
| CCC(Oc1ccccc1)C(=O)NC1C(=O)N2C1SC(C)(C)C2C(=O)O (stereo not given) | 19.9% (inactive) |
| Cn1c(=O)c2c(nc(N3CCCCC3)n2CCNC2=NCCC2)n(C)c1=O | 11.7% (inactive) |
| O=C(Nc1ccccc1)Nc1scc2c1c(=O)oc1ccccc12 | -3.24% (inactive) |
| COc1ccc(C(=O)N2CCc3cc(OC)c(OC)cc3C2c2cccc([N+](=O)[O-])c2)cc1OC (stereo not given) | -0.93% (inactive) |
| Cc1ccc(C2C(C#N)=C3N=C(N)c4ccccc4N3C3=C2C(=O)CCC3)cc1 (stereo not given) | -9.17% (inactive) |
| c1ccc2c(-c3nn[nH]n3)cccc2c1 | -2.27% (inactive) |
| Cn1c(-c2cccc3ccccc23)n[nH]c1=S | -3.33% (inactive) |
